Experimental data from PubChem BioAssay AID1159580 (chemical genetic matrix, 2015).
The campaign covered roughly 5,500 compounds. About 2,000 (36%) were called active. Inconclusive results (about 18%) are left out. Cut-off read from the data, not from the text of the source: active = normalized growth mostly below about 0.91 (no sharp cut-off); inconclusive = no clear call, values can overlap the other calls; inactive = mostly above about 0.92. This is one part of the list.

Assay: chemical genetic growth profiling, strain panel (AID 1159580);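 note: tested at 20 µM; growth read once vehicle control cultures reached saturation at 30 °C; 1 = growth at the plate median or of vehicle wells; lower values mean less growth of the strain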
Details: S. cerevisiae deletion strains, growth OD

Measured: normalized growth

O=C1N(c2ccccc2)c2ccccc2C1(Cc1ccncc1)Cc1ccncc1
inactive: locus YAL040C, strain CLN3, active compounds read low 1.01 | locus YCL061C, strain MRC1 (second series), active compounds read low 1.01 | locus YDR150W, strain NUM1, active compounds read low 1 | locus YDR363W, strain ESC2, active compounds read low 1.03 | locus YER002W, strain NOP16, active compounds read low 0.988 | locus YJR075W, strain HOC1, active compounds read low 1.02 | locus YMR307W, strain GAS1, active compounds read low 0.997 | locus YNL175C, strain NOP13, active compounds read low 0.996 | locus YNL197C, strain WHI3, active compounds read low 0.997 | locus YNL224C, strain SQS1, active compounds read low 1 | locus YNL322C, strain KRE1, active compounds read low 1.03 | locus YOR083W, strain WHI5 (second series), active compounds read low 1.02 | locus YPL055C, strain LGE1, active compounds read low 1.03 | locus YPL241C, strain CIN2, active compounds read low 0.995

CC1(C)CC2C1CC[C@]1(C)CCC3C(C(=O)O)CC(=O)O[C@@]32C1 (some centres not stated)
active: locus YDR335W, strain msn5, active compounds read low 1.15 [resistant] | locus YLR258W, strain gsy2, active compounds read low 1.1 [resistant] | locus YOR070C, strain gyp1, active compounds read low 1.14 [resistant] | locus YOR080W, strain dia2, active compounds read low 1.1 [resistant] | locus YOR290C, strain snf2, active compounds read low 1.18 [resistant]
inactive: locus YAL021C, strain ccr4, active compounds read low 1.07 | locus YAL026C, strain drs2, active compounds read low 1.07 | locus YAL030W, strain snc1, active compounds read low 1.04 | locus YBL061C, strain skt5, active compounds read low 1.03 | locus YBR009C, strain hhf1, active compounds read low 1.03 | locus YBR023C, strain chs3, active compounds read low 1.02 | locus YBR171W, strain sec66, active compounds read low 1.07 | locus YBR231C, strain swc5, active compounds read low 1.06 | locus YBR279W, strain paf1, active compounds read low 1.01 | locus YCL011C, strain gbp2, active compounds read low 1.03 | locus YCL016C, strain dcc1, active compounds read low 1.06 | locus YCL061C, strain MRC1, active compounds read low 1.03 | locus YCR088W, strain abp1, active compounds read low 1.03 | locus YDL005C, strain med2, active compounds read low 1.04 | locus YDL040C, strain nat1, active compounds read low 1.05 | locus YDR001C, strain nth1, active compounds read low 1.04 | locus YDR069C, strain doa4, active compounds read low 1.06 | locus YDR137W, strain rgp1, active compounds read low 1.04 | locus YDR159W, strain sac3, active compounds read low 1.05 | locus YDR195W, strain ref2 1.06 | locus YDR297W, strain sur2, active compounds read low 1.05 | locus YDR334W, strain swr1, active compounds read low 1.09 | locus YDR392W, strain spt3, active compounds read low 1.14 | locus YEL003W, strain gim4, active compounds read low 1.02 | locus YEL037C, strain rad23, active compounds read low 1.06 | locus YEL061C, strain CIN8 (second series), active compounds read low 1.04 | locus YER015W, strain faa2, active compounds read low 1.02 | locus YER016W, strain bim1, active compounds read low 1.04 | locus YER111C, strain swi4, active compounds read low 1.01 | locus YER155C, strain BEM2 (second series), active compounds read low 1.04 | locus YFR010W, strain ubp6, active compounds read low 1.09 | locus YGL167C, strain pmr1, active compounds read low 1.05 | locus YGL173C, strain kem1, active compounds read low 1.03 | locus YGL227W, strain vid30, active compounds read low 1.02 | locus YGL240W, strain doc1, active compounds read low 1.06 | locus YGL253W, strain hxk2, active compounds read low 1.06 | locus YHR013C, strain ard1, active compounds read low 1.05 | locus YHR027C, strain rpn1, active compounds read low 1.03 | locus YHR030C, strain SLT2, active compounds read low 1 | locus YHR079C, strain IRE1, active compounds read low 1 | locus YHR142W, strain chs7, active compounds read low 1.05 | locus YJL092W, strain hpr5, active compounds read low 1.07 | locus YJL095W, strain BCK1 (second series), active compounds read low 1.04 | locus YJL095W, strain BCK1, active compounds read low 0.99 | locus YJL115W, strain asf1, active compounds read low 1.06 | locus YJL129C, strain trk1, active compounds read low 1.09 | locus YJL154C, strain vps35, active compounds read low 1.05 | locus YJL164C, strain tpk1, active compounds read low 1.02 | locus YJL166W, strain qcr8, active compounds read low 1.05 | locus YJL187C, strain SWE1, active compounds read low 1.03 | locus YJR066W, strain TOR1, active compounds read low 0.942 | locus YKL160W, strain elf1, active compounds read low 1.05 | locus YKR026C, strain gcn3, active compounds read low 1.02 | locus YKR091W, strain srl3, active compounds read low 1.04 | locus YLL001W, strain dnm1, active compounds read low 1.07 | locus YLL026W, active compounds read low 1.01 | locus YLL041C, strain sdh2, active compounds read low 1.01 | locus YLR027C, strain aat2, active compounds read low 1.04 | locus YLR113W, strain HOG1, active compounds read low 0.98 | locus YLR221C, strain rsa3, active compounds read low 1.02 | locus YLR262C, strain YPT6 (second series), active compounds read low 1.07 | locus YLR320W, strain mms22, active compounds read low 1.05 | locus YLR342W, strain FKS1, active compounds read low 1.02 | locus YLR357W, strain rsc2, active compounds read low 1.13 | locus YLR370C, strain arc18, active compounds read low 1.03 | locus YLR384C, strain iki3, active compounds read low 1.01 | locus YML120C, strain ndi1, active compounds read low 1.04 | locus YMR058W, strain fet3, active compounds read low 1.03 | locus YMR125W, strain sto1, active compounds read low 1.06 | locus YMR129W, active compounds read low 1.05 | locus YMR205C, strain PFK2, active compounds read low 1.04 | locus YMR231W, strain pep5, active compounds read low 1.03 | locus YNL071W, strain lat1, active compounds read low 1.04 | locus YNL183C, strain NPR1, active compounds read low 0.931 | locus YNL209W, strain ssb2, active compounds read low 1.01 | locus YNL322C, strain KRE1 (second series), active compounds read low 1.02 | locus YNR049C, strain mso1, active compounds read low 1.05 | locus YOR001W, strain rrp6, active compounds read low 1.06 | locus YOR083W, strain WHI5, active compounds read low 1.08 | locus YOR106W, strain vam3, active compounds read low 1.05 | locus YOR231W, strain MKK1, active compounds read low 0.985 | locus YOR265W, strain rbl2, active compounds read low 1.05 | locus YOR270C, strain vph1, active compounds read low 1.14 | locus YPL051W, strain arl3, active compounds read low 1.03 | locus YPL078C, strain atp4, active compounds read low 1.07 | locus YPL106C, strain sse1, active compounds read low 1.11 | locus YPL240C, strain hsp82, active compounds read low 1.02 | locus YPL256C, strain CLN2, active compounds read low 0.967
